Molecular target: T1, Tyrosine-protein kinase Tec (Homo sapiens) (UniProt P42680)
T1 sequence (whole entry): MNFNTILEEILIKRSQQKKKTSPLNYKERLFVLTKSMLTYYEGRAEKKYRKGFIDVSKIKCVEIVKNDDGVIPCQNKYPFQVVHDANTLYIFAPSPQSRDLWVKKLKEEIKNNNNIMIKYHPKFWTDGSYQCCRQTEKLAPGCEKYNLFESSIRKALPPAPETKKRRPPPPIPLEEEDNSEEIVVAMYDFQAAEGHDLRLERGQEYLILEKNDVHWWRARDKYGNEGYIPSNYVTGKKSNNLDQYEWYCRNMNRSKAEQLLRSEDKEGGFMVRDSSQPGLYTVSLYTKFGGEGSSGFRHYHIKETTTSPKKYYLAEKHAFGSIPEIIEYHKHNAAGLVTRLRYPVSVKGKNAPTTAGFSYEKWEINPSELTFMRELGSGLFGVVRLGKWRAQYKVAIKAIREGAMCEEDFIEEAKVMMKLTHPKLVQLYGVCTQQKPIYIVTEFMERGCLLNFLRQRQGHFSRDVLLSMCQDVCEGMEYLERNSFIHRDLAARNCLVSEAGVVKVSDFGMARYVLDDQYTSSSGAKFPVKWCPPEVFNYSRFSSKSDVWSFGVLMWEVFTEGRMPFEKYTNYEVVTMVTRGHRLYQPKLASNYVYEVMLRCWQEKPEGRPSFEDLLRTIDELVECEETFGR
Conditions: at 10 µM

Structure (SMILES)	residual activity [%]
COC(=O)[C@@]1(O)C[C@H]2O[C@]1(C)n1c3ccccc3c3c4c(c5c6ccccc6n2c5c31)C(=O)NC4	2
CC(C)(C)c1cc(C=C(C#N)C#N)cc(Br)c1O	103
COc1cc2ncnc(Nc3ccc(OCc4ccccc4)cc3)c2cc1OC	67
COc1ccc2c(c1)/C(=C/c1cnc[nH]1)C(=O)N2	70
O=C1NC(=O)c2c1c1c3ccccc3n3c1c1c2c2ccccc2n1C1CCC3O1	76
CCn1cnc2c(Nc3cccc(Cl)c3)nc(N[C@@H]3CCCC[C@@H]3N)nc21	7
CC(C)[C@H](CO)Nc1nc(Nc2cccc(Cl)c2)c2ncn(C(C)C)c2n1	8
O=[N+]([O-])/C=C/c1ccc2c(c1)OCO2	90
CCc1nc(-c2ccc(OC)cc2)[nH]c1-c1ccncc1	75
O=c1[nH]c2ccccc2n1C1CCN(Cc2ccc(-c3nc4cc5[nH]cnc5cc4nc3-c3ccccc3)cc2)CC1	38
C[S+]([O-])c1ccc(-c2nc(-c3ccc(F)cc3)c(-c3ccncc3)[nH]2)cc1 (stereo not given)	89
O=C1Nc2ccc3ncsc3c2/C1=C/c1c[nH]cn1	42
COc1cc(OC)c(/C=C2\C(=O)Nc3ccccc32)c(OC)c1	77
COc1ccc2c(c[n+](C)c3c4cc5c(cc4ccc23)OCO5)c1OC	66
c1cc(-c2cnn3cc(-c4ccc(OCCN5CCCCC5)cc4)cnc23)ccn1	75

Reference: ChEMBL document CHEMBL2218924, “A broad activity screen in support of a chemogenomic map for kinase signalling research and drug discovery” (Biochem J, 2013)
